Assay results: PubChem BioAssay AID1159580 (chemical genetic matrix, 2015)
The campaign covered roughly 5,500 compounds. About 2,000 (36%) were called active. Not shown: some 18% with an inconclusive outcome. Rule as the data show it: active = normalized growth mostly below about 0.91 (no sharp cut-off); inconclusive = no clear call, values can overlap the other calls; inactive = mostly above about 0.92. The list shows a part of the results.

Assay: chemical genetic growth profiling, strain panel (AID 1159580);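 also: tested at 20 µM; growth read once vehicle control cultures reached saturation at 30 °C; 1 = growth at the plate median or of vehicle wells; lower values mean less growth of the strain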
Details: growth OD

Measured: normalized growth

COC(=O)Nc1nc2ccc(C(=O)c3ccccc3)cc2[nH]1
inactive: S. cerevisiae deletion strains, locus YJR075W, strain HOC1, hits give low values 0.924 | S. cerevisiae deletion strains, locus YKL009W, strain mrt4, hits give low values 1.05 | S. cerevisiae deletion strains, locus YKL085W, strain MDH1 (second series), hits give low values 1.05 | S. cerevisiae deletion strains, locus YKL085W, strain MDH1, hits give low values 1.05 | S. cerevisiae deletion strains, locus YKL190W, strain CNB1, hits give low values 1.01 | S. cerevisiae deletion strains, locus YKR001C, strain vps1, hits give low values 0.956 | S. cerevisiae deletion strains, locus YKR026C, strain gcn3, hits give low values 0.956 | S. cerevisiae deletion strains, locus YKR091W, strain srl3, hits give low values 1 | S. cerevisiae deletion strains, locus YLL001W, strain dnm1, hits give low values 0.933 | S. cerevisiae deletion strains, locus YLL026W, hits give low values 0.973 | S. cerevisiae deletion strains, locus YLL041C, strain sdh2, hits give low values 0.984 | S. cerevisiae deletion strains, locus YLR027C, strain aat2, hits give low values 0.94 | S. cerevisiae deletion strains, locus YLR039C, strain RIC1, hits give low values 0.938 | S. cerevisiae deletion strains, locus YLR058C, strain SHM2, hits give low values 1.02 | S. cerevisiae deletion strains, locus YLR102C, strain apc9, hits give low values 1 | S. cerevisiae deletion strains, locus YLR113W, strain HOG1, hits give low values 0.946 | S. cerevisiae deletion strains, locus YLR221C, strain rsa3, hits give low values 0.939 | S. cerevisiae deletion strains, locus YLR258W, strain gsy2, hits give low values 0.949 | S. cerevisiae deletion strains, locus YLR262C, strain YPT6, hits give low values 0.98 | S. cerevisiae deletion strains, locus YLR268W, strain sec22, hits give low values 0.98 | S. cerevisiae deletion strains, locus YLR330W, strain CHS5, hits give low values 1 | S. cerevisiae deletion strains, locus YLR342W, strain FKS1 (second series), hits give low values 0.852 | S. cerevisiae deletion strains, locus YLR357W, strain rsc2, hits give low values 0.925 | S. cerevisiae deletion strains, locus YLR370C, strain arc18, hits give low values 0.946 | S. cerevisiae deletion strains, locus YLR371W, strain rom2, hits give low values 1.01 | S. cerevisiae deletion strains, locus YLR384C, strain iki3, hits give low values 1 | S. cerevisiae deletion strains, locus YLR418C, strain cdc73, hits give low values 0.932 | S. cerevisiae deletion strains, locus YML016C, strain PPZ1, hits give low values 1.01 | S. cerevisiae deletion strains, locus YML032C, strain rad52, hits give low values 0.957 | S. cerevisiae deletion strains, locus YML120C, strain ndi1, hits give low values 0.96 | S. cerevisiae deletion strains, locus YMR058W, strain fet3, hits give low values 0.968 | S. cerevisiae deletion strains, locus YMR078C, strain ctf18, hits give low values 0.986 | S. cerevisiae deletion strains, locus YMR125W, strain sto1, hits give low values 1.03 | S. cerevisiae deletion strains, locus YMR129W, hits give low values 0.987 | S. cerevisiae deletion strains, locus YMR223W, strain ubp8, hits give low values 0.965 | S. cerevisiae deletion strains, locus YMR231W, strain pep5, hits give low values 0.955 | S. cerevisiae deletion strains, locus YMR263W, strain SAP30, hits give low values 0.999 | S. cerevisiae deletion strains, locus YNL067W, strain RPL9B, hits give low values 0.978 | S. cerevisiae deletion strains, locus YNL071W, strain lat1, hits give low values 0.925 | S. cerevisiae deletion strains, locus YNL128W, strain TEP1, hits give low values 1.01 | S. cerevisiae deletion strains, locus YNL209W, strain ssb2, hits give low values 0.971 | S. cerevisiae deletion strains, locus YNL248C, strain rpa49, hits give low values 0.977 | S. cerevisiae deletion strains, locus YNL250W, strain rad50, hits give low values 0.994 | S. cerevisiae deletion strains, locus YNL271C, strain bni1, hits give low values 1.01 | S. cerevisiae deletion strains, locus YNL298W, strain CLA4, hits give low values 1 | S. cerevisiae deletion strains, locus YNL322C, strain KRE1, hits give low values 0.997 | S. cerevisiae deletion strains, locus YNR049C, strain mso1, hits give low values 0.981 | S. cerevisiae deletion strains, locus YOL006C, strain TOP1, hits give low values 0.968 | S. cerevisiae deletion strains, locus YOL012C, strain htz1 0.338 | S. cerevisiae deletion strains, locus YOL147C, strain pex11, hits give low values 0.988 | S. cerevisiae deletion strains, locus YOR001W, strain rrp6, hits give low values 0.925 | S. cerevisiae deletion strains, locus YOR061W, strain CKA2, hits give low values 1 | S. cerevisiae deletion strains, locus YOR069W, strain VPS5, hits give low values 0.993 | S. cerevisiae deletion strains, locus YOR070C, strain gyp1, hits give low values 0.949 | S. cerevisiae deletion strains, locus YOR080W, strain dia2, hits give low values 0.979 | S. cerevisiae deletion strains, locus YOR083W, strain WHI5, hits give low values 0.896 | S. cerevisiae deletion strains, locus YOR136W, strain idh2, hits give low values 1.01 | S. cerevisiae deletion strains, locus YOR144C, strain elg1, hits give low values 1 | S. cerevisiae deletion strains, locus YOR231W, strain MKK1, hits give low values 0.931 | S. cerevisiae deletion strains, locus YOR265W, strain rbl2, hits give low values 0.98 | S. cerevisiae deletion strains, locus YOR270C, strain vph1, hits give low values 1.07 | S. cerevisiae deletion strains, locus YOR290C, strain snf2, hits give low values 0.959 | S. cerevisiae deletion strains, locus YOR316C, strain cot1, hits give low values 1 | S. cerevisiae deletion strains, locus YPL055C, strain LGE1, hits give low values 0.865 | S. cerevisiae deletion strains, locus YPL078C, strain atp4, hits give low values 0.931 | S. cerevisiae deletion strains, locus YPL106C, strain sse1, hits give low values 1.12 | S. cerevisiae deletion strains, locus YPL240C, strain hsp82, hits give low values 0.992 | S. cerevisiae deletion strains, locus YPL256C, strain CLN2, hits give low values 0.914 | S. cerevisiae deletion strains, locus YPR119W, strain clb2, hits give low values 0.998 | S. cerevisiae deletion strains, locus YPR141C, strain kar3, hits give low values 1.03 | S. cerevisiae deletion strains, locus YPR167C, strain met16, hits give low values 1 | S. cerevisiae deletion strains, strain wtn01, hits give low values 0.983 | S. cerevisiae strains, strain wild type, hits give low values 0.99
active: S. cerevisiae deletion strains, locus YKL160W, strain elf1, hits give low values 0.894 | S. cerevisiae deletion strains, locus YLR262C, strain YPT6 (second series), hits give low values 0.782 | S. cerevisiae deletion strains, locus YLR320W, strain mms22, hits give low values 0.849 | S. cerevisiae deletion strains, locus YLR342W, strain FKS1, hits give low values 0.908 | S. cerevisiae deletion strains, locus YML124C, strain tub3, hits give low values 0.207 | S. cerevisiae deletion strains, locus YMR205C, strain PFK2, hits give low values 0.806 | S. cerevisiae deletion strains, locus YMR307W, strain GAS1, hits give low values 0.463 | S. cerevisiae deletion strains, locus YNL153C, strain GIM3, hits give low values 0.0819 | S. cerevisiae deletion strains, locus YNL183C, strain NPR1, hits give low values 0.827 | S. cerevisiae deletion strains, locus YNL233W, strain BNI4, hits give low values 0.814 | S. cerevisiae deletion strains, locus YNL307C, strain MCK1, hits give low values 0.742 | S. cerevisiae deletion strains, locus YNL322C, strain KRE1 (second series), hits give low values 0.901 | S. cerevisiae deletion strains, locus YNR052C, strain pop2, hits give low values 0.91 | S. cerevisiae deletion strains, locus YOR106W, strain vam3, hits give low values 0.855 | S. cerevisiae deletion strains, locus YOR184W, strain ser1, hits give low values 0.717 | S. cerevisiae deletion strains, locus YPL051W, strain arl3, hits give low values 0.869 | S. cerevisiae deletion strains, locus YPL241C, strain CIN2, hits give low values 0.0733 | S. cerevisiae deletion strains, locus YPR163C, strain tif3, hits give low values 0.799
